# Values without a mark were called inactive. Inconclusive results are not listed. A call without a number means that no potency is given here. Active and inactive are the calls of the source. Unless noted, calls come from the whole dose curve; as a rule, active = well fitted curve in the direction sought with a large enough effect; inconclusive = small, poorly fitted or top-dose-only effect, or another doubt; inactive = no such curve, though single readings can be large; an effect the other way counts as inactive or inconclusive.
# Tests used:
# [1] = target: Cytochrome P450 2C19 (Homo sapiens) (UniProt P33261); test: qHTS Assay for Inhibitors and Substrates of Cytochrome P450 2C19 (AID 899); note: nearly all actives have a fitted effect of over 60% in size; note: potency is the fitted concentration of half-maximal effect
# Chain of Cytochrome P450 2C19 (Homo sapiens) (P33261 whole entry, looked up): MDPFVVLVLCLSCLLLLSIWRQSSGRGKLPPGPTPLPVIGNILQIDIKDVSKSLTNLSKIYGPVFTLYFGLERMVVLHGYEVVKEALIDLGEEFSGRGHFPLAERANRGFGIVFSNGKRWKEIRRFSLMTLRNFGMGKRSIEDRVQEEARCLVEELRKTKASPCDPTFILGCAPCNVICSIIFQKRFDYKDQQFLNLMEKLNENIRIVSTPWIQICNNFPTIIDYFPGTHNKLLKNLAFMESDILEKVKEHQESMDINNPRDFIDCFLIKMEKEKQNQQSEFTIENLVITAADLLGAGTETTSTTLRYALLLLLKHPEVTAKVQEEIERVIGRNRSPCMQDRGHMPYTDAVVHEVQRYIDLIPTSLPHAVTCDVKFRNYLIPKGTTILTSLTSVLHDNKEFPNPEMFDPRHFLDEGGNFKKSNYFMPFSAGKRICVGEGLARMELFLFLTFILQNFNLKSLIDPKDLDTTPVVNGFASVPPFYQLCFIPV
# How it was run: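 5nM enzyme + 10uM Luciferin-H EGE (=KM), 50mM KPO4; cpd pin-transferred, 10 min 37C; NADPH regen, 60 min 37C; stopped w/ luciferin detection reagent, 20 min; luminescence. Normalized to 57uM ketoconazole (AC100).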
# [2] = Cell Viability - Hek293 (AID 427;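 active = compounds whose dose-response curve shows a full or clear partial loss of cell viability, called from curve shape rather than a numeric limit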;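 note: potency is the fitted concentration of half-maximal effect; cells exposed to compound for 40 hours at 37 °C before reading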); settings: qHTS
# How it was run: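 Luminescent ATP read-out (CellTiter-Glo, 20 min RT) after 40 hr compound exposure at 37 °C in complete medium. Signal normalized to DMSO (basal) and 100 uM tamoxifen (100% inhibition); concentration-response fitted with the standard Hill equation to give AC50.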
# [3] = Cell Viability - SK-N-SH (AID 435; calls by dose curve;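 note: potency is the fitted concentration of half-maximal effect; compound exposure lasted 40 h at 37 °C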); settings: SK-N-SH neuroblastoma cell viability qHTS
# How it was run: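 Luminescent ATP signal served as the viability read-out after 40 hours of compound treatment of human neuroblastoma SK-N-SH cells. Concentration-response data, scaled between DMSO and 100 uM tamoxifen, gave AC50 values by standard Hill modeling.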
# [4] = Cell Viability - HUV-EC-C (AID 542); note: nearly all actives have a fitted effect of over 35% in size
# How it was run: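 qHTS cytotoxicity: HUV-EC-C, 1000 cells/well, 5 hr settle, compound 40 hr 37 °C, CellTiter-Glo, luminescence. AC50 via Hill equation.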
# [5] = Cell Viability - SH-SY5Y (AID 544); settings: SH-SY5Y neuroblastoma cell viability; viability change, negative = cytotoxic: at 92.2 µM (top of the series); note: nearly all actives have a fitted effect of over 55% in size; note: potency is the fitted concentration of half-maximal effect
# How it was run: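 Luminescent ATP read-out (CellTiter-Glo) measures loss of viable SH-SY5Y neuroblastoma cells after 40 hr compound exposure at 37 °C. AC50 values derive from standard Hill modelling of qHTS concentration-response data.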
# [6] = Cellular Toxicity (caspase-3) HUV-EC-C (AID 656)
# How it was run: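 qHTS; HUV-EC-C, 1000 cells/well; 5 hr settle, 16 hr cmpd, 37°C; Caspase-Glo 3/7, 20 min RT; luminescence. Norm: DMSO = 0%, tamoxifen 100 uM = 100%. Hill-fit AC50.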
# [7] = Cellular Toxicity (caspase-3) BJ (AID 658)
# How it was run: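 Readout: Caspase-Glo 3/7 luminescence increase in BJ cells after 16 hr treatment at 37 °C. Staurosporine and tamoxifen served as positive controls; AC50 values came from Hill modelling of data normalized to DMSO and 10 uM staurosporine.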
# [8] = Cellular Toxicity (caspase-3) MRC-5 (AID 659)
# How it was run: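 Concentration-dependent caspase 3/7 activation is measured in human normal lung fibroblasts (MRC-5) following 16-hour treatment. AC50 values come from standard Hill-equation modeling of luminescence normalized to DMSO and 10 uM staurosporine.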
# [9] = Cellular Toxicity (caspase-3) Mesangial (AID 660); settings: Potency: caspase-3 activation;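 note: combined caspase 3 and 7 activity read by Caspase-Glo luminescence; cells exposed to compound for 16 h before the caspase read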
# How it was run: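 Mesangial cells, 1000/well, 5 h settle at 37 °C; compound 16 h, 37 °C; Caspase-Glo 3/7 reagent 20 min RT; luminescence. Norm.: DMSO = 0%, tamoxifen 100 uM = 100%. AC50, Hill fit.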
# [10] = Cellular Toxicity (caspase-3) Hek293 (AID 664); settings: HEK293 caspase-3 activation, DMSO = 0%, 100 µM tamoxifen = 100%; at 92.2 µM (top of the series);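 note: cells exposed to compound for 16 h at 37 °C before readout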
# How it was run: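 Cells plated, 5 hr at 37 °C; compounds added; 16 hr at 37 °C; Caspase-Glo 3/7 reagent, 20 min RT; luminescence read. Activation expressed relative to DMSO and 100 uM tamoxifen, AC50 by Hill model.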
# [11] = Cellular Toxicity (caspase-3) N2a (AID 665);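 note: compound exposure lasted 16 h at 37 °C before readout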
# How it was run: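 N2a cells, 1500/well, 5 h settle at 37 °C; cpd 16 h, 37 °C; Caspase-Glo 3/7, 1 h RT; luminescence. Norm: DMSO = 0, 10 uM staurosporine = 100%. AC50, Hill fit.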
# [12] = Cell Viability - LYMP1-003 - Assay at 24 hr (AID 963); note: potency is the fitted concentration of half-maximal effect
# How it was run: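 Cells seeded at 2500/well, 5 hr at 37 C; compounds added; 24 hr at 37 C; CellTiter-Glo added, 30 min room temperature; luminescence read. Decrease in ATP taken as cytotoxicity, AC50 from Hill modelling.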
# [13] = Cell Viability - LYMP2-003 (AID 965);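 note: cells exposed to compounds for 24 h before reading; nearly all actives have a fitted effect of over 50% in size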; note: potency is the fitted concentration of half-maximal effect
# How it was run: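 Seed 2500 lymphoblastoid cells/well; incubate 5 hr, 37 C; add compounds; incubate 24 hr, 37 C; add CellTiter-Glo, 30 min RT; read luminescence. AC50 from Hill fit.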
# [14] = Cell Viability - LYMP2-015 (AID 971); note: nearly all actives have a fitted effect of over 55% in size; note: potency is the fitted concentration of half-maximal effect
# How it was run: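 Luminescent ATP read-out (CellTiter-Glo) served as the viability measure after lymphoblastoid cells were exposed to compounds for 24 hours at 37 C. Concentration-response data were fitted with the Hill equation to give AC50.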
# [15] = Cell Viability - LYMP2-019 (AID 973); note: nearly all actives have a fitted effect of over 55% in size; note: potency is the fitted concentration of half-maximal effect
# How it was run: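 Luminescent ATP read-out (CellTiter-Glo, 30 min room temperature) served as the viability measure after 24 hr treatment of lymphoblastoid cells at 37 C. Concentration-response data were fitted to the Hill equation for AC50.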
# [16] = Cell Viability - LYMP2-016 (AID 984); note: nearly all actives have a fitted effect of over 55% in size; note: potency is the fitted concentration of half-maximal effect
# How it was run: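 Cells were seeded at 2500 per well and rested 5 hr before a 24 hr compound exposure at 37 C. Viability was then gauged as cellular ATP by luciferase luminescence, with AC50 values fitted to the Hill equation.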
# [17] = Cell Viability - LYMP2-018 (AID 985); note: nearly all actives have a fitted effect of over 50% in size; note: potency is the fitted concentration of half-maximal effect
# How it was run: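 Luminescent ATP signal (CellTiter-Glo, read after 30 min at room temperature) reports viable cells after 24 hr compound treatment at 37 C. Concentration-response data were fitted to the standard Hill equation for AC50.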
# [18] = qHTS assay for cell viability of HEK293 cells (AID 743288); settings: ATP luminescence (CellTiter-Glo), 18 h; max response: stronger effect = lower value; note: nearly all actives have a fitted effect of over 50% in size; note: potency is the fitted concentration of half-maximal effect
# How it was run: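 HEK293 parental, 2,000 cells/well; ≥5 h pre-incubation 37 C; pintool compound addition; 18 h, 37 C; CellTiter-Glo 30 min RT; luminescence read.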
# [19] = qHTS assay for cell viability of the p53RE-bla HCT-116 cell line (AID 743292); note: nearly all actives have a fitted effect of over 55% in size; note: potency is the fitted concentration of half-maximal effect
# How it was run: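 CellSensor p53RE-bla HCT-116 cells (4,000/well) pre-incubated 5 h at 37 C, then exposed to compounds in DMSO for 16 h at 37 C. Viability read as ATP content by CellTiter-Glo luminescence after 30 min at room temperature.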
# [20] = target: Tumor necrosis factor (Homo sapiens) (UniProt P01375); test: qHTS assay to identify small molecules that stimulate Tumor Necrosis Factor-alpha (TNF-alpha) secretion (AID 651757; active = well fitted curve in the direction sought with a large enough effect in the signal ratio; the % refers to the signal ratio)
# Chain of Tumor necrosis factor (Homo sapiens) (P01375 whole entry, looked up): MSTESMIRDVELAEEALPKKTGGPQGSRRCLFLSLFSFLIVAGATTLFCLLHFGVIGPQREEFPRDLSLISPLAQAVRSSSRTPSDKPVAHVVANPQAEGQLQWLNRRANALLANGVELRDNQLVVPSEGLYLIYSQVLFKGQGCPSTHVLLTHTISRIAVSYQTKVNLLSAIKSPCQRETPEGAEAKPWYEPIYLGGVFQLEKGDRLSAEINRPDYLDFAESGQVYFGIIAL
# How it was run: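 Read-out is HTRF, a TR-FRET sandwich of cryptate- and XL665-labeled anti-TNF-alpha antibodies detecting cytokine secreted by THP-1 cells. Cells had been incubated with test compounds at 37 C for 17 hrs beforehand.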
smiles,measurement,setting,value
CC[C@@H]1CN2CC[C@@H]1C[C@H]2[C@@H](O)c1ccnc2ccc(OC)cc12,Potency,[1],inactive
CN(C)c1ccc(N=O)cc1,Potency,[2],47.4 µM (active)
same,Potency,[3],7.28 µM (active)
same,Potency,[4],inactive
same,Potency,[5],1.26 µM (active)
same,outcome,[6],inactive
same,outcome,[7],inactive
same,outcome,[8],inactive
same,Potency,[9],inactive
same,caspase-3 activation,[10],9.09%
same,outcome,[11],inactive
same,Potency,[12],7.94 µM (active)
same,Potency,[13],1.26 µM (active)
same,Potency,[14],1 µM (active)
same,Potency,[15],1 µM (active)
same,Potency,[16],1.58 µM (active)
same,Potency,[17],1.26 µM (active)
same,Potency,[18],39.8 µM (active)
same,Potency,[19],inactive
N[C@]1(C(=O)O)CC[C@@H](C(=O)O)C1,Potency,[1],inactive
CC(=O)[O-].CC(=O)[O-].O.O.[Cd+2],Potency,[4],inactive
same,outcome,[6],inactive
same,outcome,[7],inactive
same,outcome,[8],inactive
same,Potency,[9],inactive
same,caspase-3 activation,[10],4.76%
same,outcome,[11],inactive
same,Potency,[12],inactive
same,Potency,[13],inactive
same,Potency,[14],39.8 µM (active)
same,Potency,[15],inactive
same,Potency,[16],inactive
same,Potency,[17],inactive
same,Potency,[20],inactive
same,Potency,[19],inactive
[Cd+2].[Cl-].[Cl-],Potency,[2],51.2 µM (active)
same,Potency,[4],inactive
same,outcome,[6],inactive
same,outcome,[7],inactive
same,outcome,[8],inactive
same,Potency,[9],inactive
same,caspase-3 activation,[10],1.43%
same,outcome,[11],inactive
same,Potency,[13],inactive
same,Potency,[14],50.1 µM (active)
same,Potency,[16],inactive
same,Potency,[17],inactive
same,Potency,[20],inactive
same,Potency,[19],inactive
O=[N+]([O-])C(Br)Br,Potency,[2],> 92 µM
same,Potency,[4],inactive
same,"viability change, negative = cytotoxic",[5],-98.3% (active)
same,outcome,[6],inactive
same,outcome,[7],inactive
same,outcome,[8],inactive
same,Potency,[9],inactive
same,caspase-3 activation,[10],-9.23%
same,outcome,[11],inactive
same,Potency,[12],inactive
same,Potency,[13],25.1 µM (active)
same,Potency,[14],10 µM (active)
same,Potency,[15],10 µM (active)
same,Potency,[16],15.8 µM (active)
same,Potency,[17],12.6 µM (active)
same,Potency,[20],inactive
same,max response,[18],-25.4%
same,Potency,[19],inactive
ClC1=C(Cl)C2(Cl)C3C(Cl)C(Cl)CC3C1(Cl)C2(Cl)Cl (centres undefined),Potency,[2],72.7 µM (active)
same,"viability change, negative = cytotoxic",[5],-97.5% (active)
same,outcome,[7],inactive
same,outcome,[8],inactive
same,Potency,[9],inactive
same,caspase-3 activation,[10],204% (active)
same,Potency,[12],inactive
same,Potency,[14],inactive
same,Potency,[15],inactive
same,Potency,[16],inactive
same,Potency,[17],inactive
same,Potency,[20],inactive
same,Potency,[19],50.1 µM (active)
C(=NC1CCCCC1)=NC1CCCCC1,Potency,[4],inactive
same,Potency,[5],inactive
same,outcome,[6],inactive
same,outcome,[7],inactive
same,outcome,[8],inactive
same,Potency,[9],inactive
same,outcome,[11],inactive
same,Potency,[12],inactive
same,Potency,[13],inactive
same,Potency,[20],inactive
same,Potency,[19],inactive
c1cc2c(cc1[C@H]1OC[C@H]3[C@@H]1CO[C@H]3c1ccc3c(c1)OCO3)OCO2,Potency,[1],3.16 µM (active)
CC1=C2[C@@H]3OC(=O)[C@H](C)[C@H]3CC[C@@]2(C)C=CC1=O,Potency,[1],inactive
C[C@@H](CO)NC(=O)[C@H]1C=C2c3cccc4[nH]cc(c34)C[C@H]2N(C)C1,Potency,[1],inactive
C=CCCN1C[C@@H]2C[C@H](C1)c1cccc(=O)n1C2,Potency,[1],inactive
O=C1C[C@H]2OCCC=C3CN4CC[C@@]56c7ccccc7N1[C@@H]5[C@H]2[C@H]3C[C@@H]46,Potency,[1],inactive
O=c1cccc2n1C[C@H]1C[C@@H]2CN(CCO)C1,Potency,[1],inactive
CC(C)(C)[C@@]1(O)C[C@@H]2OC(=O)C[C@@]23C(=O)O[C@H]2OC(=O)[C@@H](O)[C@]231,Potency,[1],inactive
OC[C@H]1CCCN2CCCC[C@@H]12,Potency,[1],inactive
CC[C@H]1[C@@H]2C[C@@H]3[C@@H]4N(C)c5ccccc5[C@@]45C[C@@H]([C@H]2[C@@H]5O)N3[C@@H]1O,Potency,[1],inactive
C[C@@H]1CCC/C=C\[C@H]2C[C@H](O)C[C@@H]2[C@H](O)/C=C\C(=O)O1,Potency,[1],inactive
COC1=C[C@H]2[C@@H]3Cc4ccc(OC)c(O)c4[C@@]2(CCN3C)CC1=O,Potency,[1],inactive
COc1cc2c(cc1OC)-c1c(OC)c(OC)c(CO)c3c1[C@H](C2)N(C)CC3,Potency,[1],inactive
C[C@@]12CCC[C@](C)(C(=O)O)[C@@H]1CCc1ccc(O)cc12,Potency,[1],inactive
